# Experimental data taken from PubChem BioAssay (NCI).
# The panel holds about 79,000 compounds, 15% with a hit somewhere; the sample as a whole holds those more often. Unmarked numbers belong to inactive results. Active and inactive are the calls of the source. Rule as the data show it: active = growth inhibition above about 70%; inactive = the rest.
# Legend:
# [1] = NCI Yeast Anticancer Drug Screen. Data for the rad52 strain (AID 147);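 also: 0% = growth of vehicle-treated control cultures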; conditions: S. cerevisiae rad52 mutant growth inhibition, hits give high values
# In short: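 Here a repair-compromised yeast strain receives each compound; its growth is then quantified and normalised to vehicle-only controls.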
# [2] = NCI Yeast Anticancer Drug Screen. Data for the wt1 strain (AID 149);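 also: 0% = growth of vehicle-treated wt1 cultures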; conditions: S. cerevisiae wt1 strain (SPY 50644) growth inhibition, hits give high values
# In short: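 Growth inhibition read against vehicle controls after compound exposure of the wt1 yeast strain.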
# [3] = NCI Yeast Anticancer Drug Screen. Data for the rad50EPP+ strain (AID 151);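 also: 0% = growth of vehicle-treated control cultures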; conditions: S. cerevisiae rad50 mutant strain, hits give high values
# In short: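 Read-out is yeast growth inhibition relative to vehicle; cells used were the rad50EPP+ strain.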
# [4] = NCI Yeast Anticancer Drug Screen. Data for the mgt1 strain (AID 153); conditions: S. cerevisiae mgt1 mutant growth inhibition, hits give high values
# In short: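 Measured: inhibition of mgt1 yeast growth by compound, normalized to vehicle-treated cultures.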
# [5] = NCI Yeast Anticancer Drug Screen. Data for the rad50 strain (AID 155);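 also: 0% = growth of vehicle-only cultures of the same strain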; conditions: S. cerevisiae rad50 strain growth inhibition, hits give high values
# In short: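 Readout: growth inhibition relative to vehicle-treated cultures. Compound exposure was carried out in a genetically defined yeast strain deficient in DNA damage repair.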
# [6] = NCI Yeast Anticancer Drug Screen. Data for the mec2-1 strain (AID 157); conditions: S. cerevisiae mec2-1 strain, hits give high values
# In short: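 Using mec2-1 yeast: add compound, measure growth, express inhibition versus vehicle-treated cultures.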
# [7] = NCI Yeast Anticancer Drug Screen. Data for the rad14 strain (AID 159);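 also: 0% = growth of vehicle-treated control cultures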; conditions: S. cerevisiae rad14 strain growth inhibition, hits give high values
# In short: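 Growth inhibition vs vehicle controls; genetically altered yeast strain (DNA damage repair defect) treated with test compounds.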
# [8] = NCI Yeast Anticancer Drug Screen. Data for the sgs1 mgt1 strain (AID 161);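 also: 0% = growth of cultures given vehicle only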; conditions: S. cerevisiae sgs1 mgt1 strain, hits give high values
# In short: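 Yeast cells carrying a defined DNA-repair defect were exposed to test compounds. Growth inhibition was measured relative to vehicle-treated controls.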
# [9] = NCI Yeast Anticancer Drug Screen. Data for the CLN2oe strain (AID 163);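 also: 0% = growth of vehicle-only control cultures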; conditions: S. cerevisiae CLN2oe strain, hits give high values
# In short: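 Whole-cell yeast growth assay. A strain engineered for altered cell-cycle control received compound, and inhibition relative to vehicle-treated cultures was recorded.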
# [10] = NCI Yeast Anticancer Drug Screen. Data for the cln2 rad14 strain (AID 165);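 also: 0% = growth equal to vehicle treated cultures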; conditions: S. cerevisiae cln2 rad14 strain, hits give high values
# In short: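 Yeast strain cln2 rad14, bearing defects in cell cycle control and DNA repair, serves as the test system; values reflect growth inhibition compared with vehicle.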
# [11] = NCI Yeast Anticancer Drug Screen. Data for the bub3 strain (AID 167); conditions: S. cerevisiae bub3 mutant strain, hits give high values
# In short: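 Readout: yeast growth inhibition, expressed relative to vehicle-only wells. The test organism is a mutant strain from a panel with lesions in DNA repair or checkpoint genes.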
# [12] = NCI Yeast Anticancer Drug Screen. Data for the wt2 strain (AID 169);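 also: 0% = growth of vehicle-treated yeast cultures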; conditions: S. cerevisiae wt2 strain growth inhibition, hits give high values
# In short: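 Treated yeast vs. vehicle-treated yeast: growth inhibition determined.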
# [13] = NCI Yeast Anticancer Drug Screen. Data for the mlh1 strain (AID 171);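 also: 0% = growth of vehicle-treated control cultures of the same strain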; conditions: S. cerevisiae mlh1 strain growth inhibition, hits give high values
# In short: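 A yeast strain with a defined genetic lesion serves as the test organism. Cultures receive compound or vehicle, and growth is measured.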
# [14] = NCI Yeast Anticancer Drug Screen. Data for the sgs1 strain (AID 173);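 also: 0% = growth of vehicle-only control cultures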; conditions: S. cerevisiae sgs1 mutant, hits give high values
# In short: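 A genetically defined yeast mutant is incubated with the test compound, and its growth is compared to that of the same strain given vehicle.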
# [15] = NCI Yeast Anticancer Drug Screen. Data for the mlh1 rad18 strain (AID 175); conditions: S. cerevisiae mlh1 rad18 strain growth inhibition, hits give high values
# In short: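 Steps: expose repair-defective yeast to compound; measure growth; express inhibition against vehicle-treated controls.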
# [16] = NCI Yeast Anticancer Drug Screen. Data for the rad18 strain (AID 177); conditions: S. cerevisiae rad18 mutant growth inhibition, hits give high values
# In short: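 Measured value is growth inhibition of a yeast strain bearing a DNA repair alteration, referenced to vehicle-treated cells.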
# [17] = at 5.0 µM (retest, dose inferred, filed as 0.5)
# [18] = at 50.0 µM (retest, dose inferred, filed as 5.0)
smiles,measurement,setting,value
C=C1CCC(O)C/C1=C/C=C1\CCCC2(C)C1CCC2C(C)CCCC(C)C (stereo unspecified),growth inhibition,[1]; at 1.2 µM,-22%
same,growth inhibition,[1]; at 3.7 µM,-3%
same,growth inhibition,[1]; at 11.0 µM,-11%
same,growth inhibition,[1]; at 33.0 µM,4%
same,growth inhibition,[1]; at 100.0 µM,49%
same,growth inhibition,[2]; at 1.2 µM,-26%
same,growth inhibition,[2]; at 3.7 µM,-16%
same,growth inhibition,[2]; at 11.0 µM,-12%
same,growth inhibition,[2]; at 33.0 µM,-15%
same,growth inhibition,[2]; at 100.0 µM,4%
same,growth inhibition,[3]; at 1.2 µM,-16%
same,growth inhibition,[3]; at 3.7 µM,-20%
same,growth inhibition,[3]; at 11.0 µM,-22%
same,growth inhibition,[3]; at 33.0 µM,-8%
same,growth inhibition,[3]; at 100.0 µM,73% (active)
same,growth inhibition,[4]; at 1.2 µM,-21%
same,growth inhibition,[4]; at 3.7 µM,-15%
same,growth inhibition,[4]; at 11.0 µM,-7%
same,growth inhibition,[4]; at 33.0 µM,-21%
same,growth inhibition,[4]; at 100.0 µM,52%
same,growth inhibition,[5]; at 1.2 µM,-18%
same,growth inhibition,[5]; at 3.7 µM,-9%
same,growth inhibition,[5]; [17],13%
same,growth inhibition,[5]; at 11.0 µM,5%
same,growth inhibition,[5]; at 33.0 µM,0%
same,growth inhibition,[5]; [18],84% (active)
same,growth inhibition,[5]; at 50.0 µM,51.8%
same,growth inhibition,[5]; at 100.0 µM,30%
same,growth inhibition,[6]; at 1.2 µM,-40%
same,growth inhibition,[6]; at 3.7 µM,-25%
same,growth inhibition,[6]; [17],12%
same,growth inhibition,[6]; at 11.0 µM,-18%
same,growth inhibition,[6]; at 33.0 µM,2%
same,growth inhibition,[6]; [18],94% (active)
same,growth inhibition,[6]; at 50.0 µM,-9.05%
same,growth inhibition,[6]; at 100.0 µM,-15%
same,growth inhibition,[7]; at 1.2 µM,-14%
same,growth inhibition,[7]; at 3.7 µM,-27%
same,growth inhibition,[7]; at 11.0 µM,-23%
same,growth inhibition,[7]; at 33.0 µM,-23%
same,growth inhibition,[7]; at 100.0 µM,38%
same,growth inhibition,[8]; [17],6%
same,growth inhibition,[8]; [18],57%
same,growth inhibition,[8]; at 50.0 µM,54.9%
same,growth inhibition,[9]; at 1.2 µM,-11%
same,growth inhibition,[9]; at 3.7 µM,8%
same,growth inhibition,[9]; at 11.0 µM,2%
same,growth inhibition,[9]; at 33.0 µM,6%
same,growth inhibition,[9]; at 100.0 µM,39%
same,growth inhibition,[10]; [17],9%
same,growth inhibition,[10]; [18],19%
same,growth inhibition,[10]; at 50.0 µM,4.95%
same,growth inhibition,[11]; at 1.2 µM,-25%
same,growth inhibition,[11]; at 3.7 µM,-23%
same,growth inhibition,[11]; [17],9%
same,growth inhibition,[11]; at 11.0 µM,-27%
same,growth inhibition,[11]; at 33.0 µM,-13%
same,growth inhibition,[11]; [18],69%
same,growth inhibition,[11]; at 50.0 µM,24.1%
same,growth inhibition,[11]; at 100.0 µM,7%
same,growth inhibition,[12]; at 1.2 µM,-8%
same,growth inhibition,[12]; at 3.7 µM,-14%
same,growth inhibition,[12]; at 11.0 µM,-18%
same,growth inhibition,[12]; at 33.0 µM,-27%
same,growth inhibition,[12]; at 100.0 µM,22%
same,growth inhibition,[13]; at 1.2 µM,-24%
same,growth inhibition,[13]; at 3.7 µM,-26%
same,growth inhibition,[13]; at 11.0 µM,-26%
same,growth inhibition,[13]; at 33.0 µM,-5%
same,growth inhibition,[13]; at 100.0 µM,18%
same,growth inhibition,[14]; at 1.2 µM,-23%
same,growth inhibition,[14]; at 3.7 µM,-6%
same,growth inhibition,[14]; at 11.0 µM,-25%
same,growth inhibition,[14]; at 33.0 µM,-13%
same,growth inhibition,[14]; at 100.0 µM,35%
same,growth inhibition,[15]; [17],11%
same,growth inhibition,[15]; [18],93% (active)
same,growth inhibition,[15]; at 50.0 µM,82.9% (active)
same,growth inhibition,[16]; at 1.2 µM,-10%
same,growth inhibition,[16]; at 3.7 µM,-6%
same,growth inhibition,[16]; at 11.0 µM,-8%
same,growth inhibition,[16]; at 33.0 µM,13%
same,growth inhibition,[16]; at 100.0 µM,34%
CC(C)/C(Cl)=N\OC(=O)Nc1ccc(F)cc1F,growth inhibition,[1]; at 1.2 µM,1%
same,growth inhibition,[1]; at 3.7 µM,7%
same,growth inhibition,[1]; at 11.0 µM,15%
same,growth inhibition,[1]; at 33.0 µM,28%
same,growth inhibition,[1]; at 100.0 µM,75% (active)
same,growth inhibition,[2]; at 1.2 µM,2%
same,growth inhibition,[2]; at 3.7 µM,1%
same,growth inhibition,[2]; at 11.0 µM,-2%
same,growth inhibition,[2]; at 33.0 µM,-1%
same,growth inhibition,[2]; at 100.0 µM,6%
same,growth inhibition,[3]; at 1.2 µM,7%
same,growth inhibition,[3]; at 3.7 µM,13%
same,growth inhibition,[3]; at 11.0 µM,25%
same,growth inhibition,[3]; at 33.0 µM,54%
same,growth inhibition,[3]; at 100.0 µM,85% (active)
same,growth inhibition,[4]; at 1.2 µM,3%
same,growth inhibition,[4]; at 3.7 µM,1%
same,growth inhibition,[4]; at 11.0 µM,4%
same,growth inhibition,[4]; at 33.0 µM,13%
same,growth inhibition,[4]; at 100.0 µM,96% (active)
same,growth inhibition,[5]; at 1.2 µM,2%
same,growth inhibition,[5]; at 3.7 µM,8%
same,growth inhibition,[5]; [17],2%
same,growth inhibition,[5]; at 11.0 µM,15%
same,growth inhibition,[5]; at 33.0 µM,32%
same,growth inhibition,[5]; [18],78% (active)
same,growth inhibition,[5]; at 50.0 µM,6.55%
same,growth inhibition,[5]; at 100.0 µM,80% (active)
same,growth inhibition,[6]; at 1.2 µM,5%
same,growth inhibition,[6]; at 3.7 µM,9%
same,growth inhibition,[6]; [17],4%
same,growth inhibition,[6]; at 11.0 µM,13%
same,growth inhibition,[6]; at 33.0 µM,28%
same,growth inhibition,[6]; [18],83% (active)
same,growth inhibition,[6]; at 50.0 µM,72.4% (active)
same,growth inhibition,[6]; at 100.0 µM,95% (active)
same,growth inhibition,[7]; at 1.2 µM,0%
same,growth inhibition,[7]; at 3.7 µM,3%
same,growth inhibition,[7]; at 11.0 µM,9%
same,growth inhibition,[7]; at 33.0 µM,17%
same,growth inhibition,[7]; at 100.0 µM,37%
same,growth inhibition,[8]; [17],-12%
same,growth inhibition,[8]; [18],69%
same,growth inhibition,[8]; at 50.0 µM,70.8% (active)
same,growth inhibition,[9]; at 1.2 µM,7%
same,growth inhibition,[9]; at 3.7 µM,11%
same,growth inhibition,[9]; at 11.0 µM,12%
same,growth inhibition,[9]; at 33.0 µM,12%
same,growth inhibition,[9]; at 100.0 µM,24%
same,growth inhibition,[10]; [17],-1%
same,growth inhibition,[10]; [18],38%
same,growth inhibition,[10]; at 50.0 µM,44.8%
same,growth inhibition,[11]; at 1.2 µM,23%
same,growth inhibition,[11]; at 3.7 µM,38%
same,growth inhibition,[11]; [17],27%
same,growth inhibition,[11]; at 11.0 µM,70% (active)
same,growth inhibition,[11]; at 33.0 µM,90% (active)
same,growth inhibition,[11]; [18],97% (active)
same,growth inhibition,[11]; at 50.0 µM,82.1% (active)
same,growth inhibition,[11]; at 100.0 µM,98% (active)
same,growth inhibition,[12]; at 1.2 µM,0%
same,growth inhibition,[12]; at 3.7 µM,0%
same,growth inhibition,[12]; at 11.0 µM,2%
same,growth inhibition,[12]; at 33.0 µM,12%
same,growth inhibition,[12]; at 100.0 µM,63%
same,growth inhibition,[13]; at 1.2 µM,0%
same,growth inhibition,[13]; at 3.7 µM,6%
same,growth inhibition,[13]; at 11.0 µM,9%
same,growth inhibition,[13]; at 33.0 µM,16%
same,growth inhibition,[13]; at 100.0 µM,53%
same,growth inhibition,[14]; at 1.2 µM,-1%
same,growth inhibition,[14]; at 3.7 µM,0%
same,growth inhibition,[14]; at 11.0 µM,4%
same,growth inhibition,[14]; at 33.0 µM,27%
same,growth inhibition,[14]; at 100.0 µM,83% (active)
same,growth inhibition,[15]; [17],-29%
same,growth inhibition,[15]; [18],69%
same,growth inhibition,[15]; at 50.0 µM,58%
same,growth inhibition,[16]; at 1.2 µM,-3%
same,growth inhibition,[16]; at 3.7 µM,-1%
same,growth inhibition,[16]; at 11.0 µM,4%
same,growth inhibition,[16]; at 33.0 µM,17%
same,growth inhibition,[16]; at 100.0 µM,79% (active)
